This is a sample that favours compounds with a hit; in the whole collection about 10% have one here.
KB-3-1 tox = KB-3-1 parental cell cytotoxicity; KB-3-1 viability, CellTiter-Glo ATP luminescence, 72 h; Potency, µM (series often up to 46.1 µM), hits mostly cytotoxic; 400,000 tested, 1.4% active; AID 1347075; further: on the % scale 0 is the no-effect control and ±100 the full control effect; nearly all actives have a fitted effect of over 60% in size
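Cytotoxicity measured as CellTiter-Glo luminescence after 72 h at 37 C. Compound titrations were pinned onto drug-naive KB-3-1 parental adenocarcinoma cells grown in DMEM with 10% FBS, and normalized data fitted to concentration-response curves.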
SW480 rereplic = DNA re-replication induction in SW480 cells. AID 624297. SW480 DNA re-replication, Hoechst DNA content imaging, 48 h. 340,000 tested, 1.8% active. Potency, µM (highest dose often 46.1 µM), for the others: at the highest dose re-replication activation, most hits filed as activators; further: % of control where 0% means no effect; nearly all actives have a fitted effect of over 55% in size
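Hoechst fluorescence of nuclei (405 nm excitation, 500-530 nm emission) measured by plate-scanning imager after 48 hr compound exposure at 37 C; re-replication scored as increased number of nuclei with elevated intensity.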
MCF10A rereplic = induces DNA re-replication in MCF 10a normal breast cells. 350,000 tested, 2.9% active. Potency, µM (doses to about 46.1 µM), without a hit: at the top dose activity, positive = re-replication, actives largely listed as activators. MCF 10A DNA re-replication, Hoechst nuclear intensity, 48 h; further: % of control where 0% means no effect; nearly all actives have a fitted effect of over 50% in size
RORg inh = inhibitors of mouse ROR gamma transcriptional activity; 310,000 tested, 5.4% active; AID 2551; Drosophila S2 Gal4-RORgamma UAS-luciferase reporter, 20 h; Potency, µM (series often up to 53.6 µM), for the others: at the highest dose activity change, negative = inhibition, most hits filed as inhibitors; further: on the % scale 0 is the no-effect control and ±100 the full control effect; nearly all actives have a fitted effect of over 60% in size
Target sequence (P51450 whole entry, looked up, the tested form may be a part): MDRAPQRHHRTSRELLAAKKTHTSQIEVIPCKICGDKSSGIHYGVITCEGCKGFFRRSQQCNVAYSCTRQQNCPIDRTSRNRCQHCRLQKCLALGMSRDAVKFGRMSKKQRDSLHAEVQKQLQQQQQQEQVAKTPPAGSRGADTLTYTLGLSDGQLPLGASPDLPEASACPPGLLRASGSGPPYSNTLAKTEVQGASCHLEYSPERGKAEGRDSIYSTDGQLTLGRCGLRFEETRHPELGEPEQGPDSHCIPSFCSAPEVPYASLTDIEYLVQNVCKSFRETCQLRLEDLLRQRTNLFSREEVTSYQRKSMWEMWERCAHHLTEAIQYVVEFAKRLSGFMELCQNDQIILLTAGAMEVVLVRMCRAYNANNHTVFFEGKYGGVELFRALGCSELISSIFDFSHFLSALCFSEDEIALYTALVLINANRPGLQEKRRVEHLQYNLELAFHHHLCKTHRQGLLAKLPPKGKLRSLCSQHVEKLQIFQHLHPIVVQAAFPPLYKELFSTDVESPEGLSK
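Schneider cells (Drosophila), stable Gal4 DBD–ROR gamma + UAS-luc; 1 hr cmpd preincubation; Cu2+ induction 700 uM final; 20 hr ambient; luminescence.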
KB-V1 cytotox = KB-V1 MDR subline cytotoxicity; KB-V1 MDR cells viability, CellTiter-Glo, 72 h; Potency, µM (titrated, usually from 46.1 µM), usual class: cytotoxic; 400,000 tested, 3.4% active; AID 1347076; further: on the % scale 0 is the no-effect control and ±100 the full control effect; nearly all actives have a fitted effect of over 60% in size
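KB-V1 MDR subline cells in DMEM (phenol-red free, 10% FBS) exposed to compounds in qHTS concentration series for 72 h at 37 degrees C. Viability read by CellTiter-Glo luminescence; concentration-effect curves fitted after normalization and correction.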
Gal4-VP16 FLuc = inhibits Gal4-VP16 luciferase reporter, ROR gamma counter-screen; Drosophila S2 Gal4-VP16 UAS-luciferase, luminescence, 20 h; 310,000 tested, 3.5% active; Potency, µM (titrated, usually from 53.6 µM), inactives show top-dose activity, negative = inhibition, actives largely listed as inhibitors;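 further: Gal4-VP16 expression switched on by copper sulfate through the metallothionein promoter; on the % scale 0 is the no-effect control and ±100 the full control effect; nearly all actives have a fitted effect of over 50% in size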
* = called active by the depositor; i = inactive; ? = inconclusive; / = no result shown; [ ] = dose if it differs, or a comment. The call rests on the fitted dose curve; in most records, active means well fitted curve in the direction sought with a large enough effect; inconclusive means small, poorly fitted or top-dose-only effect, or another doubt; inactive means no such curve, though single readings can be large; an effect the other way counts as inactive or inconclusive. Potency means the concentration at half of the fitted maximal effect.

SMILES	KB-3-1 tox	SW480 rereplic	MCF10A rereplic	RORg inh	KB-V1 cytotox	Gal4-VP16 FLuc
COc1ccc(NC(=O)C(c2ccccn2)N(C(C)=O)c2ccc(C)cc2)cc1 (stereo unspecified)	i	-160%	2%	1%	18µM*	-11%
Cc1cc2c(N=O)c(NO)ccc2[nH]1	?	4.1µM*	?	5µM*	4.1µM*	3.2µM*
CCOC(=O)/C(=N/Nc1ccccc1)N1CCCc2ccccc21	i	1%	-33%	-6%	16µM*	-6%
CCC(CCc1ccccn1)C(=O)c1ccccc1 (stereo unspecified)	i	17%	12%	/	?	/
Cc1cccc(-n2ncc(C(=O)NCc3ccco3)c2C2CCN(C(=O)OC(C)(C)C)CC2)c1	i	/	/	/	i	/
CCCCOc1ccc(NC(=S)Nc2cc(C)nc(SCCCC)n2)cc1	i	-2%	18%	1.4µM*	i	1µM*
Cc1cc(=O)[nH]c2c1c(C)nn2C1CCCCC1	i	8.2µM*	6.5µM*	-14%	i	2%
CN(C)CC(CCCCC(CN(C)C)C(=O)c1ccccc1)C(=O)c1ccccc1 (stereo unspecified)	?	10µM*	?	-15%	i	1%
CCOC(=O)c1c(NC(=S)N2CCOCC2)sc2c1CCN(C(=O)OCC)C2	i	?	?	-23%	?	-2%
CCc1cnc2c(c1SCc1c(F)cccc1Cl)c(=O)n(C)c(=O)n2C	i	/	/	/	i	/
CC/C(=N\NC(=O)c1ccncc1)C12CC3CC(CC(C3)C1)C2	i	-1%	1%	-5%	i	7%
O=C(NCc1ccccn1)c1ccc(/C=N/O)nc1	i	0%	-2%	-7%	?	-10%
Cc1nc2ccc(S(=O)(=O)Nc3ccc(-c4nc5cccnc5s4)cc3)cc2s1	i	14%	6.5µM*	5%	i	3%
COc1ccc(/C=N/n2cc(-c3ccccc3)nc2N)cc1	3.7µM*	?	23µM*	?	7.3µM*	-3%[0.365 µM]
CC1=CC(C)(C)NC(=S)N1c1cc(C)cc(C)c1	i	-1%	-5%	3.5µM*	i	?
NNc1nc(Nc2ccccc2)nc(Nc2ccccc2)n1	i	?	?	16µM*	i	-24%
CC(=O)OCC1O[C@@H](O[C@@H]2C[C@H]3C(C)(C)[C@H](OC(C)=O)CC[C@]3(C)[C@H]3CC[C@]45C[C@]4(CC[C@H]5[C@@H](C)C[C@@H](O)[C@H](O)C(C)(C)O)[C@@]32C)[C@H](O)[C@@H](O)[C@@H]1O (stereo partly specified)	/	21µM*	7.3µM*	0.89µM*	/	3.2µM*
COc1ccc2c(c1)c(C(=O)CN1CCN(C(=O)c3ccco3)CC1)c(C)n2C	i	-6%	?	-13%	23µM*	4%
Cc1ccc(C(=O)N2CCN(Cc3nc4sc5c(c4c(=O)[nH]3)CCCC5)CC2)cc1	?	-4%	0%	-18%	16µM*	-16%
CCOC(=O)[C@]12CCC=C1N(Cc1cccc3ccccc13)C(=O)[C@H](CC(=O)N1CCSCC1)C2	i	/	/	/	?	/
NC(=O)CC(NC(=S)NCc1ccccc1)C(=O)O (stereo unspecified)	i	-1%	0%	?	i	?
CCc1nnc(N2CCN(c3ncnc4c3oc3ccccc34)CC2)s1	i	-5%	?	4%	i	4%
Cc1cc2nc(-c3ccc(SCc4ccc(C(=O)O)cc4)nc3)[nH]c2cc1C	?	?	12%	32%	i	4%
O=C(CS(=O)(=O)c1cn(Cc2ccc(F)cc2)c2ccccc12)N1CCOCC1	?	0%	1%	34%	i	0%
O=c1c2cc(NC(=S)NCCN3CCCCCC3)ccc2nc2n1CCCCC2	i	1%	1%	12%	i	0%
SMILES	KB-3-1 tox	SW480 rereplic	MCF10A rereplic	RORg inh	KB-V1 cytotox	Gal4-VP16 FLuc
N#Cc1nc(Nc2cc(F)cc(F)c2)c2ncn(CCO)c2n1	15µM*	/	/	/	?	/
CC(/C=C/c1ccc2c(c1)OCO2)=N/NC(=O)C1COc2ccccc2O1 (stereo unspecified)	/	11%	27%	?	/	?
CC(=O)N1CCc2cc(S(=O)(=O)NCCC(=O)NCCc3ccc(Cl)cc3)ccc21	?	-4%	4%	?	i	?
CCOc1ccc(NC(=O)c2cccc3ccccc23)cc1	?	?	24%	-38%	5.8µM*	-5%
CCc1ccc(-c2nc3cc(NC(=O)c4ccc(F)cc4)ccc3o2)cc1	i	/	/	/	i	/
CC1=CC(=O)C2=C(C)CC[C@H]3[C@H](C)C(=O)O[C@@H]3C12 (stereo partly specified)	/	/	/	10%	/	-6%
CC(C)Oc1cccc(C(=O)C2CCCN(C(=O)c3cc(C4CC4)[nH]n3)C2)c1 (stereo unspecified)	i	-2%	1%	37%	i	-1%
COC(=O)c1ccccc1NC(=O)N1CCC(N2CCN(Cc3ccc(F)cc3)C(=O)C2=O)CC1	i	/	/	/	i	/
CCn1c(C(=O)NC(C)c2ccc3c(c2)OCCO3)cc2sccc21 (stereo unspecified)	i	5%	18%	-1%	i	13%
c1ccc(C2=NC(c3ccccc3)N=C(c3ccccc3)N2)cc1	i	-1%	14%	-6%	i	-4%
CCN(CC)S(=O)(=O)c1ccc(C)c(NC(=O)/C=C/c2cccs2)c1	i	7%	12%	42%	8.2µM*	5%
NC(=S)N=Nc1c(O)n(Cc2ccc(Br)cc2)c2ccccc12	3.3µM*	8.2µM*	5.8µM*	0.79µM*	4.6µM*	0.89µM*
Cc1ccc(NC(=O)c2cc(-c3ccccc3)nn2-c2ccccc2)cc1	?	28%	21µM*	8%[10 µM]	21µM*	?
N#CCc1c(C#N)c(N)nc(N2CCN(Cc3ccc4c(c3)OCO4)CC2)c1C#N	?	9%	16µM*	-17%	21µM*	-7%
CC(C)C[C@H](NC(=O)[C@H](Cc1c[nH]c2ccccc12)NC(=O)[C@H](CCCCN)NC(=O)CNC(=O)[C@H](CC(C)C)NC(=O)[C@H](CO)NC(=O)[C@@H](N)Cc1cnc[nH]1)C(=O)NCC(=O)N[C@@H](Cc1cnc[nH]1)C(=O)N1CCC[C@H]1C(=O)N[C@@H](CC(=O)O)C(=O)N[C@@H](CCCCN)C(=O)N[C@@H](Cc1ccccc1)C(=O)O	/	/	/	4%	/	1%
CCOc1ccc(-c2noc(CCC(=O)O)n2)cc1	i	4.1µM*	?	0.35µM*	i	1.4µM*
CCN(CC)CCNC(=O)c1c(O)c2cccc3c2n(c1=O)CCC3	i	?	21%	4%	0.73µM*	-1%
Cc1ccc(C2C=C(c3ccc(F)cc3)Nc3nc(CCCO)nn32)cc1 (stereo unspecified)	i	/	/	/	i	/
CC(NC(=O)c1ccccc1F)C12CC3CC(CC(C3)C1)C2 (stereo unspecified)	i	-18%	-2%	/	i	/
Cc1ccc(C2N(c3ccccc3)C(=O)N3CCCN23)cc1 (stereo unspecified)	i	0.52µM*	3%	5%	i	-2%
Cc1cccc(NC(=S)NC(=O)Cc2ccccc2)c1C	i	13%	7%	4µM*	i	4.5µM*

From PubChem BioAssay
